# Laboratory results taken from ChEMBL document CHEMBL3988442, “University of Dundee, Small-Polar-MMV Screening Library” (2021).
# Hit rate of the full screen: of about 48,000 compounds, about 13,000 (27%) showed an effect of 50% or more. Some of the results follow.
# Test system: Wolbachia pipientis
# Assay: Anti-Wolbachia Cell-Based Screen
# Assay type: functional
# Parameters: scale not given: in the data most compounds retested in dose-response had high values
# Conditions: 5 µM
row,SMILES,Percent Effect [%]
1,O=C(NC[C@H]1OC[C@@H]2CCN(C3CCOCC3)C[C@@H]21)c1ccncc1.O=C(O)C(F)(F)F.O=C(O)C(F)(F)F,-8.097
2,Cc1cc(Cl)ccc1-n1ncc(C(=O)N(C)CCc2ccccn2)c1N,185.4
3,CC(Nc1nc2c(cnn2C)c(=O)[nH]1)c1ccc2c(c1)CCCC2 (configuration not stated),4.227
4,COCCNC(=O)[C@H]1CN(c2ncccn2)C[C@H]2OCC[C@@H]12,-34.97
5,CNC(=O)CCS(=O)(=O)Cc1nnnn1-c1ccccc1,7.116
6,CCc1nccn1CCC(=O)N1CCOC(c2ccc(F)cc2)C1 (configuration not stated),5.391
7,O=C(O)C1(Cc2cc(-c3ccc(F)cc3)no2)CCOCC1,104.3
8,CC1(C)CN=C(N2CCN(CC3CCOC3)CC2)S1 (configuration not stated),102.4
9,O=C(O)C(F)(F)F.O=C(c1c[nH]cn1)N1CCC(F)(F)C2(CCN(c3cccc(F)c3)C2)C1 (configuration not stated),-14.3
10,CN1CCCN(C(=O)c2nc3c(s2)CCCN3CC2CC2)CC1,15.57
11,C1CCC(c2nc3c(c(N4CCN5CCCC5C4)n2)CCNCC3)C1 (configuration not stated),-7.963
12,Cc1cnn(CCNC(C)C(=O)NCCc2cccs2)c1 (configuration not stated),5.747
13,CC(C)CC(=O)Nc1ccc2c(c1)ncn2CC(=O)NCCN(C)C,122
14,COc1c(CNCc2cccnc2N2CCCCC2)c(C)nn1C,105.9
15,O=C1CCC(=O)N1c1nn(Cc2ccccc2)cc1Cl,98.19
16,Cc1cnn(CCNCc2cc(-c3ccccc3)no2)c1,2.44
17,CCC(=O)N1CCCN(C(=O)c2cc(C)cc(Br)c2O)CC1,5.319
18,COc1ccc(CN2CCCn3cncc3C2)cc1Cn1cncn1,17.87
19,Cn1cc(C(C)(O)CNc2ccccn2)cn1 (configuration not stated),-0.1049
20,CNC(=O)N1CCC2(CC1)CN(C)c1ccc(F)cc12,-1.265
21,Cn1cc(CCNC(=O)C2(c3cccc(Cl)c3)CC2)cn1,11.84
22,Cc1ncc2c(n1)CN(CCOc1ccc3c(c1)CCC(=O)N3)CC2,3.437
23,OCCN1CCN(Cc2cnc3c(-c4ccccc4)cnn3c2)CC1,-3.434
24,CCC[C@H]1CN(S(C)(=O)=O)C[C@@H]1NC(=O)CCCn1ccnc1,0.7566
25,COc1ccccc1OC1CN(C(=O)C(c2ccccc2F)N(C)C)C1 (configuration not stated),10.69

row,SMILES,Percent Effect [%]
1,Cc1nc(CN2CCN(Cc3ccoc3)Cc3cccnc32)cs1.O=C(O)C(F)(F)F.O=C(O)C(F)(F)F.O=C(O)C(F)(F)F,3.214
2,CC[C@@H]1N(Cc2ccco2)CCC[C@]12CCC(=O)N2C.O=C(O)C(F)(F)F,98.83
3,CCc1cc(=O)[nH]c(SCc2ccccn2)n1,161.3
4,Cc1nc(COCC2CN(C(=O)N(C)C)Cc3nccn3C2)cs1.O=C(O)C(F)(F)F (configuration not stated),91.86
5,COCc1cccc(NS(=O)(=O)c2cc(C(=O)O)cs2)c1,-2.674
6,CCNC(=O)NC(=O)CNC(C)(C)c1ccc2c(c1)OCO2,117.5
7,O=C(NCc1cccs1)c1nc2c(o1)CN(C(=O)c1cccnc1)C2.O=C(O)C(F)(F)F,7.988
8,Cn1ncc2c(NCCn3cccc3)nc(C3CCCC3)nc21,12.23
9,Cc1nnc(N2C[C@@H]3CCCO[C@@H]3[C@H](N3CCCC3=O)C2)s1.O=C(O)C(F)(F)F,-2.907
10,C[C@H](NC(=O)Cc1csc(-c2cccc(Cl)c2)n1)C(=O)O,100.7
11,CN1CCC(N(C)C[C@H]2CC[C@@H](Cc3cccc(CO)c3)O2)CC1,-29.03
12,Cc1ccc(-c2ncc(C(=O)N3CCN4CCCCC4C3)c(O)n2)cc1 (configuration not stated),8.265
13,Cc1noc(C)c1CN1CCC2(CC1)NC(=O)CC2c1cnn(C)c1 (configuration not stated),100
14,CC(C)Cc1ncc(CNc2cnccc2CO)s1,2.618
15,COCc1ccccc1C(=O)NCC(O)c1ccccc1F (configuration not stated),-8.064
16,COc1ncccc1CNc1cc(N2CCCC2CO)ncn1 (configuration not stated),0.4879
17,COc1cccc(C2CCN(c3ccc4cc[nH]c4n3)C2)c1OC (configuration not stated),-24.45
18,CN(C)C(=O)N1Cc2ccccc2C2(CCNCC2)C1.Cl,-11
19,COc1cccc(OCCNC(=O)CN2CCN(C)CC2C)c1 (configuration not stated),0.3417
20,Cc1ccc(OCCN(C)Cc2cscn2)cc1,-7.225
21,CC(C(=O)N1CCOCC1)n1nc(-c2cccs2)cc(N)c1=O (configuration not stated),87.73
22,Cc1ccc(-c2nc(C3CCN(C(=O)c4ccn(C)n4)CC3)no2)cn1,126.5
23,CN1CCN([C@@H]2CCN(CC3=Cc4cc(Cl)ccc4OC3)C[C@H]2O)CC1,-16.81
24,CCOC1CCCN(C(=O)c2sccc2-n2cnnn2)C1 (configuration not stated),-3.669
25,Cc1ccc(CN(C)C(=O)CNC(C)(C)c2noc(C(C)(C)C)n2)o1,94

row,SMILES,Percent Effect [%]
1,CCOCCCNC(=O)N(C)Cc1ccc(SC)c(OC)c1,10.44
2,Cc1cnn(CC2CCCCN2CCCS(N)(=O)=O)c1 (configuration not stated),-7.264
3,Cc1ccccc1C1CCCN(C(=O)c2c[nH]c(=O)c(Cl)c2)C1 (configuration not stated),0.979
4,CC(C(=O)N(C)C)S(=O)(=O)c1cc2c(cc1Cl)OCCO2 (configuration not stated),4.925
5,Clc1snnc1CN1CCCCC1Cn1cncn1 (configuration not stated),-4.6
6,Cc1ccccc1CN(Cc1ccncc1)CC(C)C,-4.812
7,N#Cc1ccccc1CN1C[C@@H]2CC[C@H](C1)N(Cc1cscn1)C2=O,-11.1
8,CCCN(C(=O)CNC1CCc2ncnn2C1)C1=CCCCC1 (configuration not stated),7.464
9,Cc1cc(NC(=O)Cc2ccc3c(c2)OCO3)n(C)n1,120.5
10,CC(C)N1CCOC(CC(=O)N2CCCN(c3ccc(F)cc3)CC2)C1 (configuration not stated),103.5
11,CC(C)CCC(=O)N1CCN(C(=O)c2ccc3nccn3c2)CC1,-6.791
12,CC(=O)N1CCC(NC(=O)c2cc(S(N)(=O)=O)ccc2C)CC1,120.7
13,COCCOCC(=O)Nc1cc(C)ccc1F,111.1
14,CCNc1ncc(C(=O)N(C)CCc2nc3cc(Cl)ccc3[nH]2)cn1,-2.741
15,Cc1cc(CN(C)C(=O)NC2CCCN(c3ncccn3)C2)no1 (configuration not stated),-2.323
16,O=S(=O)(Cc1ccccc1)NCc1ccnc(O)c1,-8.436
17,CC(CCc1ccco1)NC(=O)Nc1cc(C(F)(F)F)c[nH]c1=O (configuration not stated),-5.295
18,Cc1csc(C(C#N)C(=O)NCc2ccccc2)n1 (configuration not stated),0.1394
19,COc1cccc(-c2n[nH]cc2C(=O)NC(C)c2nc(C(C)C)no2)c1 (configuration not stated),-2.83
20,CCOc1cccc(NC(=O)c2cscn2)n1,-16.65
21,O=C(c1ccccc1)N1CC(C(=O)N2CCOCC2)C2(CCOCC2)C1 (configuration not stated),-41.49
22,CCCC(O)CN1CC(C)(C)CN(C(=O)c2ccc(SC)cc2)CC1=O (configuration not stated),118.8
23,N#Cc1ccc(OC2CCN(C(=O)c3cncc(Br)c3)CC2)nc1,3.966
24,CC(=O)N1CCCn2nc(CNc3cc(C)ncn3)cc2C1,18.58
25,Cc1cnc(N2CCC(c3ccncc3)CC2)nc1-c1ccnn1C,-32.29

row,SMILES,Percent Effect [%]
1,O=C(N1CCC(OCc2ccccn2)CC1)C1(c2ccc(F)cc2)CC1,-10.1
2,CCNc1cc2c(nn1)CCN(C(=O)c1ccc3cc[nH]c3c1)C2,0.8681
3,CCc1nc(C2CCCN(C(=O)c3ccc(Cl)cc3)C2)no1 (configuration not stated),149.4
4,COCCCN1CCC(CNc2nccc(-c3cnn(C)c3)n2)C1 (configuration not stated),0.7819
5,CSCCC1c2nc[nH]c2CCN1Cc1ccnc2ccccc12 (configuration not stated),14.89
6,Cc1c(C)n(CC(O)CN2CCC(O)CC2)c2c(Cl)cccc12 (configuration not stated),9.661
7,CC(=O)N(C)CC(=O)NCC1(c2cccc(C)c2)CCCC1,-4.333
8,COc1nc(N2CCN(C(C)=O)CC2)ncc1Br,-6.459
9,N#Cc1cccnc1NCCNC(=O)NCCSC(F)(F)F,18.52
10,CN(Cc1ccno1)c1nc(C2CCCC2)nc2c1cnn2C,93.91
11,Cc1cc(C)cc(-c2cccc(CC3(C(=O)O)CCOCC3)c2)c1,-21.94
12,O=C1CNc2ncnc(Nc3cccc(Cn4cccn4)c3)c2N1,129.6
13,COc1ccc(C(C)NCCc2ccc(NC(C)=O)cc2)cc1F (configuration not stated),98.08
14,O=C1N(Cc2ccc(F)cc2)CCCC12CCN(C1CCSCC1)C2 (configuration not stated),-0.8017
15,Cn1ncc2c1C(COCC1CC1)CN(S(=O)(=O)C1CC1)C2 (configuration not stated),-3.815
16,CN1C[C@@H]2COC[C@]2(C(=O)NCCc2cccs2)C1.O=C(O)C(F)(F)F,-4.441
17,COc1ccc(CNC(=O)c2ccc(Cl)cc2F)cc1C(=O)O,25.37
18,COc1ccc(NC(=O)CN2CCS(=O)(=O)CC2)cn1,-4.778
19,COc1ccccc1C(CNC(=O)NCc1cc[nH]n1)N1CCCC1 (configuration not stated),5.725
20,O=C(CC1CC2(CCNCC2)c2ccccc21)NCC1CC1 (configuration not stated),105
21,CN(CC(=O)N1CCCC1c1noc(C2CC2)n1)C1CC1 (configuration not stated),-4.612
22,O=C(O)c1c(Cl)ncn1-c1cccc2ccccc12,101.1
